From PubChem
In the library only some 19% were active in any assay of this set; here they are far more common.
IL1B secr inh: inflammasome signaling inhibition, IL-1 beta readout; THP-1 LPS/ATP IL-1B secretion, AlphaLISA, 16 h; hits give low values; activity change, % at 57.5 µM; hit rate 4.7% among 360,000; in the data active = activity change below about -50%; inconclusive = mostly about -30% to -49%
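Secreted IL-1B measured by AlphaLISA bead assay after 16 h compound exposure of THP-1 cells; compounds (final up to 57.5 uM) added 1 h before LPS (250 ng/mL) and ATP (1.25 mM) stimulation; lower signal means less secretion.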
DT40 TDP1 no CPT: qHTS for Inhibitors of human tyrosyl-DNA phosphodiesterase 1 (TDP1): qHTS in cells in absence of CPT. DT40 Tdp1-/- hTDP1 cells, no CPT, ATP luminescence, 48 h. Potency, µM (doses to about 46.2 µM), most hits filed as inhibitors. hit rate 15% among 420,000. AID 686978, 2013; also: nearly all actives have a fitted effect of over 55% in size
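DT40 Tdp1-/-;hTDP1 cells, no CPT (DMSO vehicle only), 400 cells/well; compounds pin-transferred; ≥48 hr, 37 °C; CellTiter-Glo 30 min RT dark, luminescence read.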
TDP1 cell CPT: DT40-hTDP1 cell growth loss with CPT; chicken DT40 Tdp1-/-;hTDP1 cells + 20 nM CPT, ATP luminescence, 48 h; Potency, µM (doses to about 46.2 µM), usual class: inhibitors; hit rate 12% among 420,000; AID 686979; also: nearly all actives have a fitted effect of over 55% in size
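Chicken DT40 Tdp1-/- cells complemented with human TDP1, 400 cells/well, exposed to compounds plus 20 nM camptothecin for at least 48 h at 37 C; viability read as ATP content by CellTiter-Glo luminescence.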
HT1080NT lethal: kills 2HG-producing HT-1080-NT fibrosarcoma cells. Potency, µM (series often up to 46.1 µM), hits mostly cytotoxic. hit rate 1.6% among 360,000. AID 686970. HT-1080-NT fibrosarcoma viability, CellTiter-Glo ATP luminescence, 48 h;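 also: NT is the 2HG producing partner of a matched IDH1 knockdown line; nearly all actives have a fitted effect of over 55% in size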
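Viability of the 2HG-overproducing fibrosarcoma line after 48 hours of compound exposure at 37 degrees C was determined by luminescence with CellTiter-Glo, and concentration-effect curves were then fitted and categorized.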
HT1080 IDH1KD tx: toxicity to HT-1080 IDH1 knockdown cells (counter line). HT-1080 IDH1 knockdown viability, ATP luminescence, 48 h. Potency, µM (doses to about 46.1 µM), hits mostly cytotoxic. hit rate 2% among 360,000. AID 686971
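% activity derives from luminescence (CellTiter-Glo), normalised to DMSO and no-cell wells. HT-1080-IDH1KD cells, 750/well, had 48 h compound exposure at 37 °C.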
Numbers stand for hits; 0 = inactive; ? = inconclusive; - = no result shown; [ ] = dose if it differs, or a comment. Unless noted, calls follow the shape of the dose curve; as a rule, active = well fitted curve in the direction sought with a large enough effect; inconclusive = small, poorly fitted or top-dose-only effect, or another doubt; inactive = no such curve, though single readings can be large; an effect the other way counts as inactive or inconclusive.

SMILES	IL1B secr inh	DT40 TDP1 no CPT	TDP1 cell CPT	HT1080NT lethal	HT1080 IDH1KD tx
COC(=O)[C@@]1(Cc2ccccc2)[C@H]2C(=O)N(C)C(=O)[C@H]2[C@H]2CN=C(SCc3ccc(Cl)cc3)N21	0	12µM	13µM	0	0
Cc1noc(COc2ccccc2OCC(N)=O)n1	-	0	0	0	0
OCC(Cc1ccc2c(c1)OCO2)C(CO)Cc1ccc2c(c1)OCO2 (stereo unspecified)	0	?	?	0	0
CCOc1ccc(C(=O)Nc2cc(-c3nc4ccccc4[nH]3)ccc2Cl)cc1[N+](=O)[O-]	0	23µM	?	?	18µM
Cc1ccc(N2C(=O)CC(Sc3ncccc3C(=O)O)C2=O)cc1 (stereo unspecified)	0	0	0	0	0
COc1ccc(C(=O)Nc2nc(-c3cccs3)cs2)cc1	-72.0	?	?	0	0
COc1ccc2c(c1)c(C)cc[n+]2Cc1ccccc1	0	1.6µM	2.6µM	15µM	23µM
O=C(c1ccc(Cl)cc1)c1c[nH]c(C(=O)C(Cl)(Cl)Cl)c1	-112.0	11.6µM	11.6µM	0	0
CCCCC(=O)Nc1nnc(S(=O)(=O)N2CCCCCC2)s1	0	0	0	0	0
CCOC(=O)c1sc(=S)n(-c2cc(F)ccc2F)c1N	0	0	?	0	?
Cc1ccc(-c2nc3ccc(Cl)cn3c2Nc2ccccc2)o1	-	?	?	0	0
COc1cc([C@@H]2c3cc4c(cc3[C@@H](O)[C@H]3COC(=O)[C@H]23)OCO4)cc(OC)c1O[Si](C)(C)C(C)(C)C	-88	15µM	13µM	?	?
Cc1ccccc1NC(=O)C1CCCN(S(=O)(=O)c2ccc3c(c2)C(C)(C)C(=O)N3C)C1 (stereo unspecified)	0	?	0	0	0
CCOC(=O)c1cnc2ccc(OC(F)(F)F)cc2c1Nc1ccccc1C(=O)O	-	15µM	?	-	-
CCCCOCCCNC(=O)C[C@@H]1C[C@@]2(C(=O)OCC)CCC=C2N(Cc2ccco2)C1=O	0	0	0	0	0
COc1ccc(C(=O)N2CCc3cc(OC)c(OC)cc3C2c2ccc(OC)c(OC)c2)cc1 (stereo unspecified)	-51.3	?	?	0	?
CC(C)CC(=O)Nc1ccc2nc(SCC(=O)N3CCCC3)sc2c1	-	23µM	23µM	-	-
Cc1ccc(-c2ccc(C(=O)Nc3ccccc3)o2)c2ccccc12	0	?	?	0	0
Cc1ccn2c(C=O)c(-c3ccc(F)cc3)c(C=O)c2c1	0	0	0	0	0
CCc1noc(C)c1C(=O)OCC(=O)Nc1ncc(Cl)cc1Cl	0	0	0	0	0
O=C(NCC1CCN(Cc2cccc(Cl)c2)CC1)C1CCCN(c2ncnc3c2nc2n3CCCCC2)C1 (stereo unspecified)	?	?	25.9µM	20.6µM	?
CC(C)[C@@H](C(=O)N1CCN(Cc2ccc3c(c2)OCO3)CC1)n1nnc2ccccc2c1=O	0	13µM	21µM	0	0
O=C(CSCc1cnn(-c2ccccc2)c1-n1cccc1)NCc1cccc(Cl)c1	-	23.1µM	16.4µM	-	-
Cc1noc(C)c1-c1nccc(N2CCN(C)CC2)n1	-	0	0	-	-
CCO[C@H]1OC(C(=O)N2CCOCC2)=C[C@@H](c2ccc(C(F)(F)F)cc2)[C@@H]1CCCO	0	?	0.52µM	0	0
SMILES	IL1B secr inh	DT40 TDP1 no CPT	TDP1 cell CPT	HT1080NT lethal	HT1080 IDH1KD tx
CCCc1cc(=O)[nH]c(SCc2nc(-c3ccc(C)cc3)no2)n1	-	0	0	-	-
O=C(O)c1ccc2c(c1)OCCCO2	0	0	0	0	0
O=C(Cn1c(COc2ccccc2)nc2ccccc21)Nc1cc(Cl)ccc1Cl	0	?	?	0	0
CCOC(=O)CNC(=O)CCc1nnc2ccc(N3CCC(C)CC3)nn12	0	?	23µM	0	0
Cc1ccc(N2C(=O)c3ccccc3C2C(=O)c2ccc(C)c(C)c2O)cc1 (stereo unspecified)	0	18µM	?	0	0
COc1cc(CNc2ccc(CNc3ncn[nH]3)cc2)ccc1OCC(=O)NC(C)(C)C	0	16µM	?	0	0
COc1ccc(CCNC(=O)CSc2nnnn2-c2cccc(C(C)=O)c2)cc1OC	-	0	0	-	-
Fc1cccc(NC(=S)NCCc2ccccc2)c1	0	21µM	?	0	0
CC(C)=CCC/C(C)=C/CNC(=O)C[C@H]1C[C@H](C(=O)N2CCCCC2)[C@@]2(CCc3ccccc3)c3[nH]c4ccc(Cl)cc4c3CCN2C1=O	0	0	0	0	0
O=C1CCC[C@@H]2C[C@@]3(C[C@@H]4CCN1[C@H]24)Nc1cc(Cl)c(Cl)cc1NC3=NCc1ccccc1	0	20µM	18µM	0	0
COc1ccccc1N1CCN(C(=O)c2cc(C)oc2C)CC1	0	?	0	0	0
COc1cc(CN2CCC(C(=O)NC(c3ccc(-c4ccccc4)cc3)c3cnccn3)CC2)cc(OC)c1 (stereo unspecified)	-53.1	23.1µM	9.2µM	23.1µM	23.1µM
COc1ccc(-c2nc3sc(CCNC(=O)C(=O)Nc4cc(F)ccc4F)c(C)n3n2)cc1	-	0	0	-	-
O=C(Nc1ccccc1)C1=C[C@@H](C2CC2)C[C@@H](OCc2ccc(CO)cc2)O1	0	0	0	0	0
O=C(Nc1ccc(CN2CCS(=O)(=O)CC2)cc1)c1ccc(F)cc1	0	0	0	0	0
CN(C)CCN(C)C1CN(C2CCCC2)S(=O)(=O)C1 (stereo unspecified)	0	0	0	0	0
CC(C)(C)OC(=O)C[C@H]1C/C=C\C[C@@H](CC(=O)N(CCO)Cc2ccccc2)C(=O)N[C@H](Cc2ccccc2)COC1=O	0	?	?	0	0
CC(C)[C@H](NC(=O)c1ccccc1)C(=O)OCC(=O)N1CCCc2ccccc21	0	0	0	0	0
COC(=O)C(/C=N/OCc1ccc([N+](=O)[O-])cc1)NC(=O)c1cccc(Cl)c1 (stereo unspecified)	0	0	0	0	0
COC(=O)C1=C(C)NC(=O)CC1c1ccccc1F (stereo unspecified)	0	0	0	0	0[9.24 µM]
C(=N\Nc1ncnc2ccccc12)/c1ccccc1	0	4.6µM	3.7µM	23µM	?
COc1ccc(CCn2c(NN)nc3c2c(=O)[nH]c(=O)n3C)cc1	0	5.17µM	4.61µM	8.2µM	?
C[C@H]1CCC(=O)N([C@H](CSc2ccc(Br)cc2)Cc2ccccc2)CC1	?	29.1µM	18.4µM	0	0
CCc1ccc(NC(=O)CCn2c(=O)c3cccn3c3ccccc32)cc1	0	18µM	23µM	?	?
COc1cccc(N/C(=N/C(=S)Nc2ccc(C)cc2C)Nc2nc(C)cc(C)n2)c1	0	18µM	?	?	?
COc1cccc(Cn2c(=O)c(-c3ccc(Cl)cc3)nc3cnc(N4CCOCC4)nc32)c1	-	0	0	-	-
